This note sets out measurements from PubChem BioAssay AID720517 (National Center for Advancing Translational Sciences (NCATS), 2013).

Results filed as inconclusive are left out. Values without a mark were called inactive. Calls come from the whole dose curve; as a rule, active = well fitted activation curve with a large enough effect; inconclusive = small, poorly fitted or top-dose-only effect; inactive = flat fitted curve, though single readings scatter.

The experiment can be described thus: qHTS for Inhibitors of Cell Surface uPA Generation: FP59 Counterscreen for Cherry-picked Compounds. Note: 0% is about no effect. To be noted: FP59 anthrax toxin cytotoxicity counterscreen, cells; series mostly up to 115 µM; activity (protection from FP59): at the top concentration.
In the case of `Cc1cc(COc2ccccc2)oc1C(=O)O`, the “activity (protection from FP59)” value is -1.48%.
As for `COC(=O)C1=CN(Cc2ccc(F)cc2)C=C(C(=O)OC)C1c1ccc(O)c(OC)c1`, the figure is 0.908%; as for `COCC(=O)N1CCC(n2nccc2NC(=O)c2ccccc2OC)CC1`, -1.56%; as for `O=C(NC[C@H]1CCCO1)c1cccc2c1C(=O)c1ccc(-c3ccc(F)cc3OCc3ccccc3)cc1S2(=O)=O`, -1.32%.
For `Cc1nc(NC(=O)CSc2nnc(C3CC3)n2C)sc1C(=O)N(C)C`, the “activity (protection from FP59)” value is -1.35%.
As for `Cc1ccc(CC2CC(=O)N(c3cc(C)ccc3C)C2=O)cc1` (centres undefined), the figure is -1.38%; as for `CCN(CC)CCNC(=O)/C(=C/c1cn(CC)c2ccccc12)NC(=O)c1cc(OC)c(OC)c(OC)c1`, -1.38%.
As for `Cc1ccc(S(=O)(=O)NC(=O)Nc2nccs2)cc1`, the figure is -1.39%; as for `CC1(NC(=O)CSc2nnc(-c3c[nH]c4ccccc34)n2C2CC2)CCS(=O)(=O)C1` (centres undefined), 0.18%.
In the case of `O=C(/C=C/c1cccc(Oc2ccccc2)c1)N1CCOCC1`, the “activity (protection from FP59)” value is -1.21%.
As for `COc1ccc(/C(C)=N/N2CCOCC2)c(O)c1`, the figure is -1.43%; as for `COc1cc(CN2CCNC(=O)C2CC(=O)NCCCC2CCCC2)cc(OC)c1` (centres undefined), -1.23%.
As for `CCc1nc(SCC(N)=O)c2c(=O)n(C)c(=O)n(C)c2n1`, the figure is -1.48%; as for `COC(=O)Cc1c(C)c2ccc(OCC(=O)N3CCCC(C)C3)c(C)c2oc1=O` (centres undefined), -1.33%; as for `C[C@@H](C(=O)Nc1ccc2ccccc2c1)[C@@H]1C[C@@]1(C)[C@@H](NC(=O)c1cccnc1)c1ccccc1`, 8.6%.
On to `COc1ccc2c(c1)c1nnc(SCC(=O)Nc3ccccc3F)nc1n2C`, for which the “activity (protection from FP59)” value is -0.912%.
As for `CC1=NN(C(N)=S)C(=O)C1N=Nc1ccccc1C(=O)O` (centres undefined), the figure is -1.41%; as for `O=C(C1=C[C@H](c2ccccc2)C[C@H](OCCCCO)O1)N1CCN(Cc2ccc3c(c2)OCO3)CC1`, -0.646%; as for `Cc1nc(SCc2nc3ccccc3[nH]2)c2oc3cc([N+](=O)[O-])ccc3c2n1`, -0.853%.
As for `CC(=O)c1ccc(N=C2SCCCN2C(=O)C2CCCCC2)cc1`, the figure is -0.984%.
As for `C=CCc1cc(S(=O)(=O)c2ccc(O)c(CC=C)c2)ccc1O`, the “activity (protection from FP59)” value is 0.647%.
With `COc1cc(SC)ccc1C(=O)OCc1nc2ccsc2c(=O)[nH]1` the figure was -1.26%; with `Cc1cccc(Nc2ccc(NCc3ccccc3)nn2)c1`, -1.23%.
With `COc1ccc2nc(C)cc(Nc3ccccc3O)c2c1` the figure was -1.53%.
As for `COCCNS(=O)(=O)c1cc(OC)c(C)cc1C`, the figure is -1.25%.
Consider `C[N+]1(CC(O)c2ccccc2)CCCCCC1` (centres undefined), for which the “activity (protection from FP59)” value was -1.28%.
As for `CC(/C=C1\SC(=S)N(CCCC(=O)Nc2ccc(C(=O)O)cc2)C1=O)=C\c1ccccc1`, the figure is -0.862%; as for `COc1ccc(Cc2nnc(Nc3ccc(C)cc3)o2)cc1OC`, -1.17%.
With `COCCn1c(SCC(=O)Nc2ccc(F)cc2)nc2ccccc2c1=O` the figure was -1.36%; with `Cc1ccc(NC(=O)CSc2nncn2N)cc1C`, -1.25%.
`O=C(CSc1ccc(Cl)cc1)N1CCCC1`: the “activity (protection from FP59)” value is -1.54%.
As for `COc1ccccc1N1CCN(C(=O)CCC(=O)N2CCN(c3ccc(F)cc3)CC2)CC1`, the figure is -1.52%; as for `CCOc1ccc(OCC)c(NC(=O)c2ccc(CNc3c(N4CCCC4)c(=O)c3=O)cc2)c1`, -1.24%; as for `COC(/C=C/Nc1ccc(Cl)cc1)=C(C#N)C#N`, -1.39%.
As for `CCOc1ccccc1CN1CCCC(CNS(=O)(=O)c2ccc(OC)cc2)C1` (centres undefined), the figure is -0.81%.
On to `Cc1cccc(N2C(=O)c3cccc(Oc4ccc(Cl)cc4)c3C2=O)c1`, for which the “activity (protection from FP59)” value is -0.698%.
As for `CN(/N=C/c1cc(Cl)cc(Cl)c1O)C(=S)NC(C)(C)C`, the figure is -1.39%.
As for `COc1cccc(C(=O)NCC(c2ccco2)N2CCc3ccccc3C2)c1` (centres undefined), the figure is -1.3%; as for `O=C(Nc1cccc(NC(=O)c2ccc(F)cc2)c1)c1ccc(F)cc1`, -1.25%.
